# Test results published in PubChem BioAssay (NCATS).
# Records with an inconclusive call do not appear. Entries that show only a call come without a potency. Active and inactive are the calls of the source. Calls follow the shape of the dose curve; as a rule, active = well fitted inhibition curve with a large enough effect; inconclusive = small, poorly fitted or top-dose-only effect; inactive = flat fitted curve, though single readings scatter. Where a SMILES comes first, the peptide text is derived from it. [ ]: non-standard residue; d: D form. Dip = N[C@H](C(=O)O)C(c1ccccc1)c1ccccc1
# Target: Glutathione peroxidase 1 (Homo sapiens) (UniProt P07203)
# Assay: Primary qHTS Assay for Inhibitors of Recombinant Selenoprotein Glutathione Peroxidase 1 (GPX1) (AID 1845191); also: nearly all actives have a fitted effect of over 65% in size
# Settings: recombinant GPX1, GR-coupled NADPH fluorescence, 15 min; series mostly up to 48.8 µM
# Description: Assay Provider: Elias S.J. Arner MD PhD.
# Department of Medical Biochemistry and Biophysics
# Karolinska Institutet, Solna, Stockholm, Sweden
# Selenoprotein glutathione peroxidases (GPX), like the ubiquitously expressed GPX1 and the ferroptosis modulator GPX4, enact their antioxidant activities by reducing hydroperoxides using glutathione. […] GPX1 and GPX4 inhibitors have thus shown promise as anti-cancer agents. Existing inhibitors are often promiscuous, or modulate GPX activity only indirectly, so novel direct inhibitors identified through screening against GPX1 and GPX4 could be valuable. Here, we developed optimized glutathione reductase (GR)-coupled GPX assays for the biochemical high-throughput screen (HTS) of almost 12,000 compounds with known mechanisms of action. Initial hits were triaged using a GR counter-screen, assessed for isoform specificity using a separate GPX2 assay, and were assessed for general selenocysteine-targeting activity using a thioredoxin reductase (TXNRD1) assay. With this suite of assays, we identified novel GPX1/GPX2- and GPX4-specific inhibitors and can here present a validated pipeline for future discovery research for selenoprotein-targeting agents.
# SEQUENCE No. (e.g., 1, 2, 3, etc.); […] (e.g., Cells, Incubation, Reagent, etc.); VALUE; DESCRIPTION.
# 1; Reagent 1; 3 uL; GPx1 enzyme or no enzyme control in 1536-well, black, solid Greiner assay plate.
# 2; Compound; 25 nL; Kalypsis pin tool (Wako USA) equipped with a 1536-well pin head.
# 3; Incubation; 30 min; room temperature.
# 4; Reagent 2; 1 uL; 10 nM GPX1, 1 mM GSH, 0.5 mM CHP, 0.5 mM NADPH, 100 nM GR, 0.01% BSA substrate
# 5; Detection; Fluorescence; ViewLux microplate reader, excitation 340 nm and emission 450 nm.
# 6; Incubation; 15 min; room temperature.
# 7; Detection; Fluorescence; ViewLux microplate reader, excitation 340 nm and emission 450 nm.
# NOTES (numbers refer to Sequence numbers above)
# 1. 3 uL of 16.66 nM GPX1 and 0.016% BSA in assay buffer (50 mM Tris-HCl, 2 mM EDTA (pH 7.5), 150 mM NaCl) was added to columns 3-48 of 1536-well assay plates using a BioRAPTR Flying Reagent Dispenser (Let's Go Robotics (LGR), Carlsbad, CA). A no-enzyme control (0.01% BSA in TES assay buffer) was added to columns 1-2.
# 2. 25 nL of test compounds and DMSO controls were added to each well with a pin tool (Kalypsys).
# 3. The assay plates were incubated for 30 minutes at room temperature.
# 4. 1 uL of master mix (500 nM glutathione reductase (GR), 5 mM reduced glutathione (GSH), 2.5 mM NADPH in assay buffer) was added. 1 uL of cumene hydroperoxide (CHP) ([2.5 mM] in 50% EtOH) was then added within 5 minutes to initiate the reaction. Final concentrations were: 10 nM GPX1, 1 mM GSH, 0.5 mM CHP, 0.5 mM NADPH, 100 nM GR, 0.01% BSA.
# 5. Initial fluorescence readout (t=0) at 340/450 nm was measured using a ViewLux multimodal detector (PerkinElmer, Waltham, MA).
# 7. Endpoint fluorescence readout (t=15) at 340/450 nm was measured 15 min after room temperature incubation.
# Potency is read from the fitted curve at half-maximal effect.
# Chain of Glutathione peroxidase 1 (Homo sapiens) (P07203 whole entry, looked up): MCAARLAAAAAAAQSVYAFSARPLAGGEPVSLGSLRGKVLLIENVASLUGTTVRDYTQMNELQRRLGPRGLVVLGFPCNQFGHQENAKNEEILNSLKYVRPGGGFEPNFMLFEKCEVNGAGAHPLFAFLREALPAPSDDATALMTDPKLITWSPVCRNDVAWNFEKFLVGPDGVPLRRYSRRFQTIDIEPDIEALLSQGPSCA
row,Structure (SMILES),Potency
1,c1ccc(-c2cc(CCC3CCNCC3)c3ccccc3n2)cc1,inactive
2,C=CC(=O)Nc1ccc(F)c(-c2ncnc3[nH]cc(C(=O)OCC)c23)c1,inactive
3,CC(/C=C/[C@@H]1C[C@]1(C)c1ccc2c(c1)C(C)(C)CCC2(C)C)=C\C(=O)O,inactive
4,Cc1cc(-c2nc(CN3CCC(C(=O)NCCCN4C[C@H](C)C[C@H](C)C4)CC3)co2)ccc1F,inactive
5,C=C1C(=O)OC2/C=C(/C)CC/C=C(/C)CCC12 (stereo not given),inactive
6,COc1cc(OC)cc(N2CCN(C(=O)Nc3nc4cc(F)ccc4nc3OC)CC2)c1,inactive
7,CCC=CCC=CCC=CCCCCCCCC(=O)O,inactive
8,O=c1c(-c2ccc(O)cc2)coc2cc(O[C@@H]3O[C@H](CO)[C@@H](O)[C@H](O)[C@H]3O)ccc12,inactive
9,COc1cc(Nc2cnc(C#N)c(O[C@H](C)CN(C)C)n2)ncc1-c1cnn(C)c1,inactive
10,COc1c/c(=C2\C=c3ccccc3=N2)[nH]/c1=C/c1[nH]c(C)cc1C,inactive
11,Cc1cc(OCCCc2c3n(c4c(-c5c(C)nn(C)c5C)c(Cl)ccc24)[C@H](C)CN(c2cn(C)c4ccc(C(=O)O)cc24)C3=O)cc(C)c1Cl,inactive
12,C[C@H]1C[C@@H](n2c(Nc3ccc(OC(F)(F)F)cc3)nc3cc(CCC(=O)O)ccc32)CC(C)(C)C1,inactive
13,CCN1C(=O)N2Cc3cc(OC)cc(OC)c3[C@@H](C)C=C2C12CCN(Cc1cc(C)cc(C)c1)CC2,inactive
14,Cc1c(CN2CCC(Nc3ncnc4sc(CC(F)(F)F)cc34)CC2)ccc2c1cc(C#N)n2Cc1cn[nH]c1,inactive
15,CCN(C)S(=O)(=O)Nc1ccc(F)c(C(=O)c2c[nH]c3ncc(-c4cnc(C5CC5)nc4)cc23)c1F,inactive
16,COc1cc(N2CCN(C)CC2)ccc1Nc1ncc2c(n1)N(C)c1ccccc1C(=O)N2,inactive
17,COc1ccc(S(=O)(=O)N2CCc3cccc(-c4ccncc4)c32)cc1,inactive
18,CCC[C@H](NC(=O)[C@@H]1[C@H]2CCC[C@H]2CN1C(=O)[C@@H](NC(=O)[C@@H](NC(=O)c1cnccn1)C1CCCCC1)C(C)(C)C)C(=O)C(=O)NC1CC1,inactive
19,Cc1cc(C(=O)Nc2nc3cccc(Cl)c3n2C2CCCCN(C(=O)/C=C/CN(C)C)C2)ccn1 (stereo not given),inactive
20,C[C@]1(C(=O)N(CCCC(=O)O)Cc2cccc(Cl)c2)CCN1C(=O)c1csc2ccccc12,inactive

row,Structure (SMILES),Potency
1,CCn1c(-c2nonc2N)nc2cncc(C(=O)N3CC[C@H](N)C3)c21,inactive
2,C=CC1=C(C(=O)O)N2C(=O)[C@@H](NC(=O)/C(=N\OCC(=O)O)c3csc(N)n3)[C@H]2SC1,7.18 µM (active)
3,CO[C@H]1C[C@@H]2CC[C@@H](C)[C@@](O)(O2)C(=O)C(=O)N2CCCC[C@H]2C(=O)O[C@H]([C@H](C)C[C@@H]2CC[C@@H](OCCO)[C@H](OC)C2)CC(=O)[C@H](C)/C=C(/C)[C@@H](O)[C@@H](OC)C(=O)[C@H](C)C[C@H](C)/C=C\C=CC=C1C,inactive
4,C[C@]12CCCN1CC1=NNC(=O)c3cc(F)cc4[nH]c2c1c34,inactive
5,N#Cc1ccc(Cn2cncc2CN2CCN(c3cccc(Cl)c3)C(=O)C2)cc1,inactive
6,CCNCCc1ccc(CN(CC)c2cc(OC)ccc2[C@@H]2CCc3cc(O)ccc3C2)cc1,inactive
7,COc1ncc(Nc2ncc(C(C)N3CCN(S(C)(=O)=O)CC3)cc2-c2nc(C)nc(N)n2)cc1F (stereo not given),inactive
8,COc1ccc(C=CC(=O)O)cc1,inactive
9,O=C(/C=C/c1ccc2ccccc2n1)c1ccncc1,inactive
10,CCCS(=O)(=O)c1nc(NC2CC2)cc(-c2ccc3c(ccn3C3CC(C)(C)NC(C)(C)C3)c2)n1,inactive
11,C[C@@H]1C[C@H]2[C@@H]3C[C@H](F)C4=CC(=O)C=C[C@]4(C)[C@@]3(F)[C@@H](O)C[C@]2(C)[C@@]1(O)C(=O)COC(=O)C(C)(C)C,inactive
12,N#Cc1c(N)nc(N)nc1N[C@H](c1nc2c(F)ccc(Cl)c2c(=O)n1-c1cccnc1)C1CC1,inactive
13,O=Nc1c(-c2c(O)[nH]c3ccc(F)cc23)[nH]c2ccccc12,inactive
14,CCCCCCCCC=CCCCCCCCC(=O)NCCOC(=O)CC(C(=O)O)S(=O)(=O)O (stereo not given),inactive
15,Cc1cc(Nc2ncnc3ccc(NC4=NC(C)(C)CO4)cc23)ccc1Oc1ccn2ncnc2c1,inactive
16,C#C[C@]1(O)CC[C@@H]2[C@@H]3CCC4=CCCC[C@@H]4[C@H]3C(=C)C[C@@]21CC,inactive
17,NCCCC[C@H](NC(=O)[C@@H](NC(=O)[C@H](Cc1c[nH]c2ccccc12)NC(=O)[C@H](CCCCN)NC(=O)[C@H](CCCCN)NC(=O)[C@H](Cc1c[nH]c2ccccc12)NC(=O)[C@H](Cc1c[nH]c2ccccc12)NC(=O)[C@H](CCCCN)NC(=O)[C@@H](N)CCCCN)C(c1ccccc1)c1ccccc1)C(N)=O (H-KKWWKKW[Dip]K-NH2),inactive
18,Nc1nonc1-c1nc2cnccc2n1C1CC1,inactive
19,CCN(CC)C(=O)[C@]1(c2ccccc2)C[C@H]1CN,inactive
20,COc1ccc2c(c1)[C@]1(C[C@H]1c1ccc3c(/C=C/c4ccc(CN5C[C@@H](C)O[C@@H](C)C5)cc4)n[nH]c3c1)C(=O)N2,inactive
